The supplement of paper PMC11624193, “Coupling cellular drug-target engagement to downstream pharmacology with CeTEAM” (Nature Communications, 2024)
Several values for one entry are separate records, joined by “and”; a condition that tells them apart may be missing. Equal entries are not always repeated. Structures can show the parent of a compound that is named as a salt. Values without a mark were called inactive.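 How the source made its calls: active = log2 fold change beyond 2 SD from the library mean after excluding viability outliers; inactive = within 2 SD.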

The compounds below were run against PARP1 L713F-nLuc biosensor (HCT116) (UniProt P09874) (assay: PARP1 L713F-nLuc/akaLuc ratio relative to DMSO control (biosensor stabilization) (fold change); higher = more PARP1 biosensor stabilization (target engagement / stabilizer), active = hit call of the paper). Conditions: stock concentration (mM; final µM = stock mM x 1): 10; 24 h.
PARP1 L713F-nLuc biosensor (HCT116), sequence (P09874 whole entry L713F, looked up): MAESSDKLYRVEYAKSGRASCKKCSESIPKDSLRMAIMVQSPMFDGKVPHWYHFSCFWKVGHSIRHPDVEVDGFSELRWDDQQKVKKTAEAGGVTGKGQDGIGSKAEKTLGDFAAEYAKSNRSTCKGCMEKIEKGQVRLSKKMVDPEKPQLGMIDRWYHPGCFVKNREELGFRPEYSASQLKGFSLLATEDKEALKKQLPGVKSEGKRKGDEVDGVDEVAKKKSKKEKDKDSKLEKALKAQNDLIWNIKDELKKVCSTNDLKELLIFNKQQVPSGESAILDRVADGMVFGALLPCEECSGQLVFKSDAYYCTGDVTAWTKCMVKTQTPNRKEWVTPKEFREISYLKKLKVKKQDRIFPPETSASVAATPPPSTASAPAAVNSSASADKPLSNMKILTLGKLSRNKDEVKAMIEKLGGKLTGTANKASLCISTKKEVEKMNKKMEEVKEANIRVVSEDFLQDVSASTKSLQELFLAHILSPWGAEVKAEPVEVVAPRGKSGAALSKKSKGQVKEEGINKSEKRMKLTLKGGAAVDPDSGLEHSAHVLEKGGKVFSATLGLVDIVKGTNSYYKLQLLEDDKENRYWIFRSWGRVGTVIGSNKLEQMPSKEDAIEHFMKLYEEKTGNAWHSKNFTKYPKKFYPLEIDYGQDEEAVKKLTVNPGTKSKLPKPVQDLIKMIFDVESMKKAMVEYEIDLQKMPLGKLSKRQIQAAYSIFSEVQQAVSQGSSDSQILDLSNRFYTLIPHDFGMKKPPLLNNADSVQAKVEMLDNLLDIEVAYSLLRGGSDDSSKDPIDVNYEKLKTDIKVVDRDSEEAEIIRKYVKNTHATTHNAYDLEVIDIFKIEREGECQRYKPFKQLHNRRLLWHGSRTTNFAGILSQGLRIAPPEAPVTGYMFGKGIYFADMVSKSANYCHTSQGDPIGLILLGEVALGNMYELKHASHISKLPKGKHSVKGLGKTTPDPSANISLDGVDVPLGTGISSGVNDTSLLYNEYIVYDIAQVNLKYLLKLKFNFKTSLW

Compound	PARP1 L713F-nLuc/akaLuc ratio
C=C(c1ccc(C(=O)O)cc1)c1cc2c(cc1C)C(C)(C)CCC2(C)C [Bexarotene]	0.719
CC1(C)NC(=O)N(c2ccc([N+](=O)[O-])c(C(F)(F)F)c2)C1=O [Nilutamide]	0.772
CCNc1nc(Nc2cc(F)c(C(=O)N3CCOCC3)cc2OC)ncc1C(F)(F)F	0.683
CCn1c(-c2nonc2N)nc2c(C#CC(C)(C)O)ncc(OC[C@H]3CCCNC3)c21	1.03 and 0.895
NC(=O)N1CCC(CC(=O)N2CCC([C@H]3c4ncc(Br)cc4CCc4cc(Cl)cc(Br)c43)CC2)CC1 [Lonafarnib]	1.59
CC/C(=C(\c1ccccc1)c1ccc(OCCNC)cc1)c1ccccc1 [N-Desmethyltamoxifen (hydrochloride)]	0.968
C=CC(=O)Nc1cccc(Nc2nc(Nc3ccc(OCCOC)cc3)ncc2F)c1 [Spebrutinib (CC-292, AVL-292)]	0.464
Cc1cc(N2C[C@@H](C)N[C@@H](C)C2)ncc1-c1ccc(-c2nc3c(ccn3C)c(=O)[nH]2)cc1	1.15
CC(C)Nc1cc(-c2c[nH]c(C(=O)N[C@H](CO)c3cccc(Cl)c3)c2)c(Cl)cn1	0.364
Nc1nc(Cl)nc2c1ncn2[C@H]1C[C@H](O)[C@@H](CO)O1 [Cladribine]	0.383
O=C(Nc1ccc(O)c(C(=O)O)c1)c1cccc(NC(=O)c2ccco2)c1	1.19
O=C1c2ccccc2C(=O)c2c(NCCc3ccc(O)cc3)ccc(NCCc3ccc(O)cc3)c21	0.91
Nc1ncn([C@H]2C[C@H](O)[C@@H](CO)O2)c(=O)n1 [Decitabine]	3.01 (active)
Cc1cc(Nc2nc(N[C@@H](C)c3ncc(F)cn3)ncc2Cl)[nH]n1	0.882
NC(=O)c1cnc2[nH]ccc2c1N[C@@H]1[C@@H]2CC3C[C@H]1C[C@@](O)(C3)C2	0.774
CS(=O)(=O)c1ccc(Oc2cc(F)cc(C#N)c2)c2c1[C@H](O)C(F)(F)C2	1.42
CC(C)Oc1ccc(-c2c[nH]cc2CN(C)CCN)cc1	1.38
O=C1C(Cl)=C(NCCN2CCOCC2)C(=O)c2ncccc21	0.636
O=C(c1cccc(Cl)c1F)N1CCN(Cc2cccc(Nc3nccs3)n2)CC1	1.61
O=C(NO)c1ccc(CN2CCCc3cc(Cl)ccc32)cc1	1.01
O=C(O)c1ccc(CN2CCC(CN[C@@H]3C[C@H]3c3ccccc3)CC2)cc1	0.815 and 0.79 and 0.987
CN[C@@H](C)C(=O)N[C@H]1CN(C(=O)CC(C)C)CC[C@H]2CC[C@@H](C(=O)NC(c3ccccc3)c3ccccc3)N2C1=O	0.738
COc1cc2nccc(Oc3ccc(NC(=O)NC4CC4)c(Cl)c3)c2cc1C(N)=O [Lenvatinib (E7080)]	0.673
COc1ccc2c(Oc3ccc4c(C(=O)Nc5ccccc5N)cccc4c3)ccnc2c1 [Chiauranib]	0.819
CC(C)[C@@](C)(O)[C@@H]1CN(c2nc(-c3[nH]nc4ncccc34)c(F)cc2Cl)CCN1	0.823
CCC(CC)(NC(=O)C(C)C)C(=O)N[C@@H](CCCN=C(N)N)C(=O)NC1(C(=O)NC(c2ccc(F)cc2)c2ccc(F)cc2)CCCC1	0.991
N#CC[C@H](C1CCCC1)n1cc(-c2ncnc3[nH]ccc23)cn1 [Ruxolitinib (phosphate)]	0.575
CC[C@@H]1CN(C(=O)NCC(F)(F)F)C[C@@H]1c1cnc2cnc3[nH]ccc3n12 [Upadacitinib]	1.32
